According to PubChem BioAssay AID1159580 (chemical genetic matrix, 2015):
Screen size: about 5,500 compounds; about 2,000 (36%) were called active. Not shown: some 18% with an inconclusive outcome. Cut-off read from the data, not from the text of the source: active = normalized growth mostly below about 0.91 (no sharp cut-off); inconclusive = no clear call, values can overlap the other calls; inactive = mostly above about 0.92. Some of the results follow.

Test: chemical genetic growth profiling, strain panel (AID 1159580);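 note: tested at 20 µM; growth read once vehicle control cultures reached saturation at 30 °C; 1 = growth at the plate median or of vehicle wells; lower values mean less growth of the strain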
Details: S. cerevisiae deletion strains, growth OD

Measured: normalized growth

CS(=O)(=O)c1sc(C(=O)Sc2ccc(Cl)cc2)c2c1C=CCC2
active: locus YAR019C, strain CDC15, hits give low values 0.857 | locus YBL105C, strain PKC1, hits give low values 0.868 | locus YBR135W, strain CKS1, hits give low values 0.855 | locus YBR136W, strain MEC1, hits give low values 0.867 | locus YBR160W, strain CDC28, hits give low values 0.873 | locus YDL017W, strain CDC7, hits give low values 0.881 | locus YDL028C, strain MPS1, hits give low values 0.88 | locus YDL108W, strain KIN28, hits give low values 0.866 | locus YDL132W, strain cdc53, hits give low values 0.848 | locus YDL214C, strain PRR2, hits give low values 0.42 | locus YDR052C, strain DBF4, hits give low values 0.903 | locus YDR054C, strain cdc34, hits give low values 0.771 | locus YDR226W, strain ADK1, hits give low values 0.869 | locus YDR477W, strain SNF1, hits give low values 0.339 | locus YER123W, strain YCK3, hits give low values 0.368 | locus YER133W, strain GLC7, hits give low values 0.416 | locus YFL009W, strain cdc4, hits give low values 0.857 | locus YFL029C, strain CAK1, hits give low values 0.853 | locus YFR003C, strain YPI1, hits give low values 0.881 | locus YFR019W, strain FAB1, hits give low values 0.327 | locus YFR028C, strain CDC14, hits give low values 0.871 | locus YGR040W, strain KSS1, hits give low values 0.437 | locus YGR052W, strain FMP48, hits give low values 0.492 | locus YGR092W, strain DBF2, hits give low values 0.174 | locus YHR030C, strain SLT2, hits give low values 0.374 | locus YHR079C, strain IRE1, hits give low values 0.349 | locus YHR082C, strain KSP1, hits give low values 0.511 | locus YHR205W, strain SCH9, hits give low values 0.206 | locus YIL147C, strain SLN1, hits give low values 0.886 | locus YJL095W, strain BCK1, hits give low values 0.369 | locus YJL157C, strain FAR1, hits give low values 0.358 | locus YJR016C, strain ILV3, hits give low values 0.862 | locus YJR066W, strain TOR1 (second series), hits give low values 0.103 | locus YJR066W, strain TOR1, hits give low values 0.353 | locus YKL048C, strain ELM1, hits give low values 0.532 | locus YKL067W, strain YNK1, hits give low values 0.428 | locus YKL101W, strain HSL1, hits give low values 0.371 | locus YKL193C, strain SDS22, hits give low values 0.845 | locus YKL203C, strain TOR2, hits give low values 0.379 | locus YLR113W, strain HOG1, hits give low values 0.3 | locus YLR133W, strain CKI1, hits give low values 0.423 | locus YLR403W, strain SFP1, hits give low values 0.217 | locus YML070W, strain DAK1, hits give low values 0.397 | locus YMR001C, strain CDC5, hits give low values 0.836 | locus YMR205C, strain PFK2 (second series), hits give low values 0.458 | locus YMR277W, strain FCP1, hits give low values 0.838 | locus YNL006W, strain LST8, hits give low values 0.873 | locus YNL020C, strain ARK1, hits give low values 0.39 | locus YNL161W, strain CBK1, hits give low values 0.862 | locus YNL183C, strain NPR1, hits give low values 0.418 | locus YNL207W, strain RIO2, hits give low values 0.842 | locus YNL222W, strain SSU72, hits give low values 0.856 | locus YNL307C, strain MCK1 (second series), hits give low values 0.221 | locus YOL078W, strain AVO1, hits give low values 0.839 | locus YOL136C, strain PFK27, hits give low values 0.375 | locus YOR061W, strain CKA2, hits give low values 0.256 | locus YOR119C, strain RIO1, hits give low values 0.527 | locus YOR231W, strain MKK1, hits give low values 0.353 | locus YOR329C, strain SCD5, hits give low values 0.876 | locus YPL031C, strain PHO85, hits give low values 0.308 | locus YPL153C, strain RAD53, hits give low values 0.279 | locus YPL204W, strain HRR25, hits give low values 0.286 | locus YPL209C, strain IPL1, hits give low values 0.854 | locus YPL256C, strain CLN2, hits give low values 0.521 | locus YPR025C, strain CCL1, hits give low values 0.863 | strain TSCII, hits give low values 0.841
inactive: locus YDL101C, strain DUN1, hits give low values 0.92 | locus YJL128C, strain PBS2, hits give low values 0.894 | locus YPR106W, strain ISR1, hits give low values 0.928 | locus YPR111W, strain DBF20, hits give low values 0.929 | strain NNK1, hits give low values 0.907
